Test results taken from PubChem BioAssay (NCI).
About 83,000 compounds went through this panel and 20% of them were active in at least one assay; those are over-represented in the sample as a whole.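 96-well plates, one dose, 48 hours. Percent growth reported; active if below 10.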 Values without a mark were called inactive. Activity calls are given as the source filed them.

These compounds were tested on MDA-MB-231 breast (assay: NCI-60 one-dose screen, 48 h (100 = growth as untreated, 0 = no growth, -100 = all killed)). Settings: 10 µM unless noted.
`CCN1CCN(/C(=N\c2sc(-c3ccccc3)nc2-c2ccccc2)c2ccccc2)CC1` was tested, and the growth was 79.9%. `CCCCN1C(=O)/C(=c2\sc3n(c2=O)C2C(NN=3)N(CC)C(=O)N2CC)c2cc(Cl)ccc21` (centres undefined) showed a growth of 58.3%. In the case of `O=C1C2=C(C(=O)c3c(O)cccc31)C(c1ccco1)c1sc(=O)[nH]c1S2` (centres undefined), the growth is reported as 8.88% (active). With `COc1cc(/C=C/C(=O)c2ccc(C(F)(F)F)cc2)ccc1Oc1nc(NCCO)nc(N2CCOCC2)n1` the growth was 92.9%. `OC1CCN(CCCOc2c3ccc(Cl)cc3nc3c2oc2ccc(Cl)cc23)CC1` showed a growth of 24.5%. In the case of `Nc1c(C(=O)Nc2ccc(Cl)cc2)sc2nc(-c3cnccn3)cc(-c3cccs3)c12`, the growth is reported as 72.9%. `O=C(N/N=C/c1ccc([N+](=O)[O-])o1)c1[nH]c2ccc(Br)cc2c1-c1ccccc1` was tested, and the growth was -2.79% (active). In the case of `Cc1ccc(-c2nc(C(Cl)Cl)nc3cc(-c4ccccc4)nn23)cc1`, the growth is reported as 12.9%. Compound `CCOC(=O)c1c(NC(=O)c2cccc(C(F)(F)F)c2)sc2cc(O)ccc12` has a growth of 87.1%. With `OC1CCN(CCCOc2c3ccccc3nc3c2oc2ccccc23)CC1` the growth was -31.5% (active). In the case of `COc1ccc(C(=O)/C=C/c2ccc(OCc3ccc(Cl)cc3)c(OC)c2)cc1OC`, the growth is reported as 57.7%. `CN(C)CCCNc1c2ccccc2nc2c1oc1ccc(Cl)cc12` was tested, and the growth was -31.7% (active). `COc1ccc(NC2=CC(=O)C(C)=C(C)C2=O)cc1` showed a growth of 83.8%. `COc1ccc(-n2c(SCC(=O)Nc3ccc(-c4nc5ccccc5[nH]4)cc3)nc3ccccc3c2=O)cc1` gave a growth of 29%. With `C/C(=N\NC(N)=O)c1c(O)sc(=O)[nH]c1=O` the growth was 102%. With `OC1CCN(CCCOc2c3ccc(Cl)cc3nc3c2oc2ccccc23)CC1` the growth was -14.7% (active). `NS(=O)(=O)c1ccc(Nc2nc(Nc3ccccc3)nc(-n3nc(-c4ccccc4)cc3-c3ccccc3)n2)cc1` gave a growth of 37%. `COc1cc(OC)c(C2C(Cl)C(=O)N2Nc2ncnc3ccccc23)cc1OC` (centres undefined) showed a growth of 87.3%. With `CN(C)CCCOc1c2ccc(Cl)cc2nc2c1oc1ccc(Cl)cc12` the growth was -48.3% (active). `Cc1[nH]nc2ncc(C#Cc3cncc(C(=O)Nc4ccc(CN5CCN(C)CC5)c(C(F)(F)F)c4)c3)cc12` was tested, and the growth was -39.2% (active). For `CC1=C(C)C(=O)C(Nc2cccc(C(F)(F)F)c2)=C(Cl)C1=O`, the growth was 19%. In the case of `Cn1cc(-c2cc(N)n3nc(-c4cn(C)c5ccc(Br)cc45)cc3n2)c2cc(Br)ccc21`, the growth is reported as 63.3%. With `O=c1[nH]c2ccc(Cl)cc2cc1CSc1ccccc1Nc1nccc(-c2ccc(Cl)cc2)n1` the growth was 94.3%. For `COc1ccc(-c2nc3ccc(-c4nnc(SCC(=O)Nc5ccc(C(=O)/C=C/c6ccccc6)cc5)o4)cc3[nH]2)cc1OC`, the growth was 91.2%. For `N#Cc1nc(-c2ccccc2)oc1S(=O)(=O)N1CCN(CCc2ccccn2)CC1`, the growth was 38.9%. In the case of `CN1CCN(Cc2ccc(NC(=O)c3cncc(C#Cc4cnc5[nH]ncc5c4)c3)cc2C(F)(F)F)CC1`, the growth is reported as -23.8% (active). For `COc1cc(/C=C/C(=O)c2ccc(F)cc2)ccc1Oc1nc(NCCO)nc(N2CCOCC2)n1`, the growth was 86.7%. Work on `Clc1ccc2c(OCCCN3CCOCC3)c3oc4ccccc4c3nc2c1` yielded a growth of 32.3%. Work on `O=C(c1ccc(O)cc1)C1[C@H](c2ccc(Cl)cc2)[C@@H](c2ccccc2)NC12C(=O)Nc1ccc(Cl)cc12` (some centres undefined) yielded a growth of 48.6%. For `Nc1cc(-c2c[nH]c3ccccc23)nc2cc(-c3c[nH]c4ccccc34)nn12`, the growth was 48.2%. `Oc1c(Cl)cc(Cl)c2ccc(CN3CCCCC3)nc12` showed a growth of 40.4%. For `CN(C)CCCOc1c2ccc(Cl)cc2nc2c1oc1ccccc12`, the growth was -7.6% (active). `CS(=O)(=O)c1ccc(-c2nc3ccccn3c2/C=N/Nc2nc(-c3ccc(Br)cc3)cs2)cc1` showed a growth of 105%. With `C=CCn1c(SCC(=O)c2ccc(Br)cc2)nnc1-c1c[nH]c2ccccc12` the growth was 96.9%. `COc1cc(/C=C/C(=O)c2ccccc2)ccc1Oc1nc(NCCO)nc(N2CCOCC2)n1` gave a growth of 97.1%. `COC1CCN(Cc2ccc3c(NNC(=O)c4cnccn4)nc4cc(F)ccc4n23)C1` (centres undefined) was tested, and the growth was 19.8%. With `CC(C)NC(=O)c1cc(-c2ccc(NC(=O)Nc3ccc(N4CCOCC4)c(C(F)(F)F)c3)cc2)nc2cccnc12` the growth was 48.7%. In the case of `O=C(N/N=C/c1ccco1)c1[nH]c2ccc(Br)cc2c1-c1ccccc1`, the growth is reported as 6.62% (active). Compound `O=C(CSc1nccc(=O)[nH]1)Nc1ccc(-c2nc3ccccc3[nH]2)cc1` has a growth of 102%.
